Consider seven molecules from PubChem BioAssay (Tox21).

Test [1] in a line: Nuclear factor erythroid 2-related factor 2/antioxidant responsive element (Nrf2/ARE) small molecule agonists: qHTS cell viability counter screen in human keratinocytes (AID 1919968; active = well fitted curve in the direction sought with a large enough effect in the repeat runs; an effect the other way counts as inactive or inconclusive; also: nearly all actives have a fitted effect of over 55% in size; also: potency is read from the fitted curve at half-maximal effect). The essentials:
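Viability counter-screen: KeratinoSens reporter cells, DMSO-delivered compounds, 23 h at 37 C, CellTiter-Fluor fluorescence.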

Test [2] has as its target Gonadotropin-releasing hormone receptor (Homo sapiens) (UniProt P30968). Nature of the test: Human gonadotropin-releasing hormone receptor (GnRHR) small molecule agonists, calcium flux assay in GnRHR-HEK293 cells (AID 1920063). Also: nearly all actives have a fitted effect of over 35% in size. The essentials: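 Tox21-format agonist screen using human GnRHR-expressing HEK293 cells and a fluorescent calcium dye; kinetic 3-min fluorescence reading after compound addition, 15-point concentration series run in triplicate.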

The target in test [3] is KiSS-1 receptor (Homo sapiens) (UniProt Q969F8). Nature of the test: Human kisspeptin (KISS1R) small molecule agonists, calcium flux assay in KISS1R-HEK293 cells (AID 1920064; active = well fitted curve in the direction sought with a large enough effect in the repeat runs; an effect the other way counts as inactive or inconclusive). An outline of the steps:
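Intracellular calcium mobilization in KISS1R-HEK293 cells was recorded by fluorescence (Ex/Em 480/540) for 3 min following compound addition to cells pre-loaded 1 h with calcium dye.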

Test [4] can be described thus: G protein-coupled receptor (GPCR) small molecule agonists, calcium flux assay: HEK293 wild type cell line counter screen (AID 1920065). An outline of the steps:
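In this agonist-mode screen, ATP is the positive control and DMSO the vehicle. Cells grow 18 h before a 1 h dye incubation at 37 C; signal is taken at Ex/Em 480/540 over 3 min.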

Test [5] in a line: p53 small molecule agonists, cell-based qHTS assay with human liver microsomes (AID 1963577). The essentials:
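Fluorescence of the beta-lactamase reporter in p53RE-bla cells, detected with LiveBLAzer substrate (2 h, room temperature, dark), served as the read-out after 16 h compound exposure at 37 C with human liver microsomes and NADPH, each 0.5 mg/mL final.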

The nature of test [6]: p53 small molecule agonists, cell-based qHTS assay with rat liver microsomes (AID 1963578). An outline of the steps: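 Cells carrying a p53 response element–beta-lactamase reporter were plated and rested 5 h, then dosed with compound in DMSO plus rat liver microsomes and NADPH, each at 0.5 mg/mL final. After 16 h at 37 C, LiveBLAzer substrate was added for 2 h.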
Test [7] in a line: p53 small molecule agonists, cell-based qHTS assay with human liver microsomes: qHTS cell viability counter screen (AID 1963579). Also: nearly all actives have a fitted effect of over 45% in size. An outline of the steps: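 Cytotoxicity counter screen: p53RE-bla, 4,000 cells/well; 5 h settle, 37 C/5% CO2; cpd + HLM 0.5 mg/mL + NADPH 0.5 mg/mL (final); 16 h, 37 C; CellTiter-Glo, 30 min RT, luminescence.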
A short description of test [8]: p53 small molecule agonists, cell-based qHTS assay with rat liver microsomes: qHTS cell viability counter screen (AID 1963580). Also: nearly all actives have a fitted effect of over 45% in size. An outline of the steps:
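Viability is assessed in parallel with the p53 reporter read: HCT-116 p53RE-bla cells receive compounds plus rat microsomes and NADPH (0.5 mg/mL final apiece), incubate 16 h at 37 C, and then CellTiter-Glo luminescence is recorded.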

Test [9] can be described thus: p53 small molecule agonists, cell-based qHTS assay: qHTS cell viability counter screen (AID 1963581). Also: nearly all actives have a fitted effect of over 45% in size. The essentials: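 Compounds are pinned onto HCT-116 p53RE-bla cells and left 16 h at 37 C. Following the reporter FRET read, ATP is quantified by CellTiter-Glo luminescence after 30 min at room temperature.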
A short description of test [10]: p53 small molecule agonists, cell-based qHTS assay (AID 1963582; active = well fitted activation curve with a large enough effect in the signal ratio in the repeat runs, not every such curve was filed as active; the % refers to the signal ratio). The essentials:
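Agonist activity was scored from beta-lactamase FRET fluorescence in p53RE-bla cells treated 16 h at 37 C with compounds in DMSO, substrate incubation being 2 h at room temperature.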

Test [11] addresses 5-hydroxytryptamine receptor 2A (Homo sapiens) (UniProt P28223). The experiment in a line: 5-hydroxytryptamine receptor 2A (HTR2A) small molecule agonists, cell-based qHTS assay (AID 1963587). Also: nearly all actives have a fitted effect of over 30% in size. The essentials: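 CHO cells stably expressing human HTR2A, plated 18 h, loaded with calcium dye 1 h at 37 C. Agonist mode: compounds added and intracellular calcium fluorescence recorded kinetically for 2 min at 1 sec intervals.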

For test [12], the target named is Muscarinic acetylcholine receptor M1 (Homo sapiens) (UniProt P11229). Nature of the test: Cholinergic receptor muscarinic 1 (CHRM1) small molecule antagonists, cell-based qHTS assay (AID 1963588). Also: nearly all actives have a fitted effect of over 40% in size. An outline of the steps: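 CHRM1-CHO calcium-flux assay, antagonist mode. Cells were seeded 18 h, dye-loaded 1 h at 37 C and given compound for 5 min at RT, then acetylcholine was added at 50nM. FDSS fluorescence was read 3 min; 15 concentrations, three runs.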
Sequence of Muscarinic acetylcholine receptor M1 (Homo sapiens) (P11229 whole entry, looked up): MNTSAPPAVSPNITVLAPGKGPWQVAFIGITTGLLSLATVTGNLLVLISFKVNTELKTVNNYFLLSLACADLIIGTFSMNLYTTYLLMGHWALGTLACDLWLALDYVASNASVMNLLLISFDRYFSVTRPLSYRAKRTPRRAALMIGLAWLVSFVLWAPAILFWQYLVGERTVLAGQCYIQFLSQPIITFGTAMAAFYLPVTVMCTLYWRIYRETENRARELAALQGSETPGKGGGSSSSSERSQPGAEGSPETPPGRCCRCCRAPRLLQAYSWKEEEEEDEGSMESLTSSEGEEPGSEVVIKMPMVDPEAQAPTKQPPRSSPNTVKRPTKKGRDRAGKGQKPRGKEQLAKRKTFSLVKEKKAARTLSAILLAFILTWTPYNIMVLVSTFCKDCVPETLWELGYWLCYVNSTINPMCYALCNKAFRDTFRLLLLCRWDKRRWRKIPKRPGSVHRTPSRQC

Test [13] has the same target. The experiment in a line: Cholinergic receptor muscarinic 1 (CHRM1) small molecule agonists, cell-based qHTS assay (AID 1963589). Also: nearly all actives have a fitted effect of over 35% in size. The essentials: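 Stable CHRM1-CHO cells (human receptor) were incubated 18 h, dye-loaded for 1 h at 37 C and exposed to test compounds for agonist activity, with calcium-dependent fluorescence followed kinetically.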
Test [14] is described as follows: cAMP Responsive Elements (CRE) small molecule agonists, cell-based qHTS assay (AID 1963590). An outline of the steps: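 FRET-based beta-lactamase readout (LiveBLAzer B/G, 2 h RT) quantified CRE activation in HEK 293T CRE-bla cells after 3 h treatment with DMSO-dissolved compounds.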
Test [15] in a line: cAMP Responsive Elements (CRE) small molecule antagonists, cell-based qHTS assay (AID 1963591; active = well fitted inhibition curve with a large enough effect in the signal ratio in the repeat runs, not every such curve was filed as active; the % refers to the signal ratio). The essentials:
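qHTS in CRE-bla HEK 293T cells: compound in DMSO, then 0.25 uM NKH477 (final), 3 h at 37 °C/5% CO2; beta-lactamase FRET read-out after 2 h substrate incubation.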

Test [16] deals with Beta-2 adrenergic receptor (Homo sapiens) (UniProt P07550). The experiment in a line: Adrenergic beta2 receptor (ADRB2) small molecule antagonists, cell-based qHTS assay (AID 1963592). Also: nearly all actives have a fitted effect of over 50% in size. Also: potency is read from the fitted curve at half-maximal effect. An outline of the steps: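 Cells (CHO, stable ADRB2 overexpression) incubated 18-20hr at 37C; compounds added from DMSO; agonist mix (1nM isoproterenol, 100uM IBMX, 25uM Ro-20-1724) added; 0.5hr RT; d2-cAMP and anti-cAMP-cryptate added; 1hr RT; 665/615 nm read.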
Sequence of Beta-2 adrenergic receptor (Homo sapiens) (P07550 whole entry, looked up): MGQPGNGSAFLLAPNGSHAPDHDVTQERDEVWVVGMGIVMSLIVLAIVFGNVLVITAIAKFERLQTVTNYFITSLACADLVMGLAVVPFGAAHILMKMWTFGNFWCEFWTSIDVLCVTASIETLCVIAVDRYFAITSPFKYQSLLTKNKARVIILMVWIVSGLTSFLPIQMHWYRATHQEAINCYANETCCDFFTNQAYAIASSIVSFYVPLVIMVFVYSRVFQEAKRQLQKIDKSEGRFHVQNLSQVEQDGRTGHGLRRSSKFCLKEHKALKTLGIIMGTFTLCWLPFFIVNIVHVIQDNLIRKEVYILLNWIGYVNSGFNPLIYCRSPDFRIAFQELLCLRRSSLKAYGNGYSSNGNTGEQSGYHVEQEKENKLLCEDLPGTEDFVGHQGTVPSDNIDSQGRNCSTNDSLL

For test [17] the target is unchanged. Nature of the test: Adrenergic beta2 receptor (ADRB2) small molecule agonists, cell-based qHTS assay (AID 1963593).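 Also: CHO cells stably overexpressing human ADRB2.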 An outline of the steps: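 CHO cells stably over-expressing ADRB2 were plated overnight at 37C, then dosed with compounds plus a stimulation mix containing 100uM IBMX and 25uM Ro-20-1724 for 0.5hr at room temperature. cAMP was measured by HTRF competition, 1hr.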

Test [18] addresses D(2) dopamine receptor (Homo sapiens) (UniProt P14416). The experiment in a line: Dopamine D2 receptor (DRD2) small molecule agonists, cell-based qHTS assay (AID 1963594). Also: nearly all actives have a fitted effect of over 35% in size. An outline of the steps: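 HEK293 cells stably expressing human DRD2, pre-treated with PDE inhibitor Ro20-1724 (0.1 mM final) and compound 10 min at room temperature, then stimulated with NKH477 (200nM […]) for 30 min. cAMP read by HTRF (665/620 nm).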

For test [19] the target is unchanged. Nature of the test: Dopamine D2 receptor (DRD2) small molecule antagonists, cell-based qHTS assay (AID 1963595; active = well fitted inhibition curve with a large enough effect in the signal ratio in the repeat runs, with a control signal flat; the % refers to the signal ratio). The essentials:
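HTRF cAMP read-out at 665 and 620 nm emission (340 nm excitation). Antagonist mode: compounds were tested against 12 nM quinpirole in DRD2-HEK293 cells, with 200 nM NKH477 raising cAMP and 0.1 mM Ro20-1724 blocking its breakdown.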

The target of test [20] is 5-hydroxytryptamine receptor 2A (Homo sapiens) (UniProt P28223). Nature of the test: 5-hydroxytryptamine receptor 2A (HTR2A) small molecule antagonists, cell-based qHTS assay (AID 1963586). Also: nearly all actives have a fitted effect of over 45% in size. The essentials: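 Antagonist-mode intracellular calcium assay: DOI (4 nM) added after 5 min compound pre-incubation at room temperature to dye-loaded HTR2A-CHO cells. Fluorescence followed for 3 min, sampled every second.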
Sequence of 5-hydroxytryptamine receptor 2A (Homo sapiens) (P28223 whole entry, looked up): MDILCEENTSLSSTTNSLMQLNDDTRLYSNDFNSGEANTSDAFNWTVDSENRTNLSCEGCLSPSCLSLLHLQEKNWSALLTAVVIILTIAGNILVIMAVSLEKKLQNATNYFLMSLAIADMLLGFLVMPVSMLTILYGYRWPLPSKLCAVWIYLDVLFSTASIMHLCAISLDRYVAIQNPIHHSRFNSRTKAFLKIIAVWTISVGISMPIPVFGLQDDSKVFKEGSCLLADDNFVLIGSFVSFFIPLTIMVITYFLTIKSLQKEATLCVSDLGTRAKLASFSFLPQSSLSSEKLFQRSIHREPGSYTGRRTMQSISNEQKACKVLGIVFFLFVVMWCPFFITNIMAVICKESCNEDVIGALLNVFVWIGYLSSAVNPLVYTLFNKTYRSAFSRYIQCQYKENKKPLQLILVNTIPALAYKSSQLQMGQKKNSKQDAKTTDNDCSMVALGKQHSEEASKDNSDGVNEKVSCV

Each structure is given as a SMILES string. Records with an inconclusive call do not appear. Some structures have more than one record in an assay (separate samples or runs), and their calls can disagree. Calls of active or inactive are those of the source. Unless noted, calls follow the shape of the full dose curve.

Sequence of D(2) dopamine receptor (Homo sapiens) (P14416 whole entry, looked up): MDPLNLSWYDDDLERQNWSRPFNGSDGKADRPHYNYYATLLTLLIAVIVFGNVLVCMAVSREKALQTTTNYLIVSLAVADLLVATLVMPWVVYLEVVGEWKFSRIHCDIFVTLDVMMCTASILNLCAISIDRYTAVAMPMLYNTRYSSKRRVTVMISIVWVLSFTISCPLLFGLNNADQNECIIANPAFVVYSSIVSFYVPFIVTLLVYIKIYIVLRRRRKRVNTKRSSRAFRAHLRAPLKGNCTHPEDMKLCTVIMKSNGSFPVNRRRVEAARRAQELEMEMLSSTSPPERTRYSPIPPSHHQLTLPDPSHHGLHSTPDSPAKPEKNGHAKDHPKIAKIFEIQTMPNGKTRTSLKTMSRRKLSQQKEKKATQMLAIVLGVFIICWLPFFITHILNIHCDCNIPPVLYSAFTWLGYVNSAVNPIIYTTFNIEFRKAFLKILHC
Sequence of KiSS-1 receptor (Homo sapiens) (Q969F8 whole entry, looked up): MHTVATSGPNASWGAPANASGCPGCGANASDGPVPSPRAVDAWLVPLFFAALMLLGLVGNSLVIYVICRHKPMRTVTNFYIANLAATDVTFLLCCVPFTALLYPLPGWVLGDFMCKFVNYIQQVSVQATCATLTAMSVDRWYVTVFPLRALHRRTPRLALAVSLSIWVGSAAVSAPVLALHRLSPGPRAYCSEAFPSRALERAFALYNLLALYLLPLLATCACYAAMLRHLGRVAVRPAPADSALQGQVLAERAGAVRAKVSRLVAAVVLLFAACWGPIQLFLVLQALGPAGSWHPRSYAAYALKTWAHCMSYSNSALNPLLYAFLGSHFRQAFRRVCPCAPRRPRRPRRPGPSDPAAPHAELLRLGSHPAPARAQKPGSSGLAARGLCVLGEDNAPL
Sequence of Gonadotropin-releasing hormone receptor (Homo sapiens) (P30968 whole entry, looked up): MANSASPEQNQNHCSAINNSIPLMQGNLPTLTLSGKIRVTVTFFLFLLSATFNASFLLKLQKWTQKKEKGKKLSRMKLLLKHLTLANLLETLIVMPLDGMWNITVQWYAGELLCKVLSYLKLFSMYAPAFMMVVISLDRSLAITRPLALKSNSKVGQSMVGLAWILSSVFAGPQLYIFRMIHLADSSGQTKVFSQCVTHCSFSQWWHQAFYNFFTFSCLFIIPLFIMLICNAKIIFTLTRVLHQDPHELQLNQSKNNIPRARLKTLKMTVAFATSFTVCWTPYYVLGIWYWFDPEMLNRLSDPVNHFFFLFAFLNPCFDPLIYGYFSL

As for `CCCCC(C)C(=O)O` (stereo not drawn), the Potency result in test [1], in test [2], in test [3], in [4], in test [5] and in test [6] was “inactive” each time. Moreover, the Potency result in test [7], in test [8], in [9], in test [10], in test [11] and in test [12] was “inactive” in each case. For the same molecule, the Potency result in test [13], in test [14], in test [15], in [16], in [17] and in [18] was “inactive” throughout. For the same molecule, the Potency entry in test [19] is “inactive”.
For the molecule `CC(=O)CC(N)=O`, the Potency result in test [1], in test [2], in test [3], in [4], in [5] and in test [6] was “inactive” throughout. Moreover, the Potency entry in test [7], in test [8], in [9], in [10], in [20] and in test [11] was “inactive” throughout. In addition, the Potency result in test [12], in [13], in test [14], in test [15], in [16] and in test [17] was “inactive” each time. For the same molecule, the Potency result in [18] and in test [19] was “inactive” in each case.
Take `CNCCCC12CCC(c3ccccc31)c1ccccc12`: the Potency in [1] was 54.5 µM (active). The Potency result in test [4], in test [5], in test [6], in test [7], in test [8] and in test [9] was “inactive” each time. In addition, the Potency entry in [10], in test [14], in test [15], in [18] and in test [19] was “inactive” each time.
`CC(C)CC(C)(O)C#CC(C)(O)CC(C)C` (stereo not drawn): the Potency result in [1], in test [2], in test [3], in test [4], in [5] and in test [6] was “inactive” throughout. Also, the Potency result in test [7], in test [8], in test [9], in test [10], in test [20] and in test [11] was “inactive” in each case. Moreover, the Potency entry in test [12], in test [13], in test [14], in [15], in test [17] and in test [18] was “inactive” throughout. Besides, the Potency result in test [19] was “inactive”. Further, the Potency in test [16] was 59.9 µM (active) and inactive.
As for `COc1cc(C=O)ccc1OC(=O)C(C)C`, the Potency entry in [1], in [2], in test [3], in test [4], in [5] and in test [6] was “inactive” each time. Besides, the Potency entry in test [7], in test [8], in test [9], in test [10], in test [20] and in test [11] was “inactive” in each case. The Potency result in [12], in test [13], in test [14], in test [15], in [17] and in test [18] was “inactive” each time. For the same molecule, in test [19], the Potency entry is “inactive”.
For `Nc1ccc(N=Nc2ccccc2)c(N)n1`, the Potency in test [1] is 30.8 µM (active). Also, the Potency entry in test [2], in test [3], in test [4], in test [5], in test [6] and in [7] was “inactive” each time. Also, the Potency result in [8], in test [9], in test [10], in test [20], in [11] and in test [12] was “inactive” in each case. In addition, the Potency result in [13], in [14], in test [17], in test [18] and in test [19] was “inactive” each time.
Consider `O=[Si]=O`, for which the Potency result in [1], in test [2], in test [3], in test [4], in [5] and in test [6] was “inactive” each time. Further, the Potency entry in test [7], in test [8], in [9], in test [10], in test [20] and in test [11] was “inactive” throughout. Besides, the Potency entry in test [12], in test [13], in test [14], in test [15], in [16] and in test [17] was “inactive” throughout. Further, the Potency result in [18] and in test [19] was “inactive” throughout.
